Results published in PubChem BioAssay (Tox21).
Records with an inconclusive call do not appear. Where a call stands in place of a potency, no number is given. A number with no mark means an inactive call. Calls of active or inactive are those of the source. Unless noted, calls follow the shape of the full dose curve.

Target: Retinoic acid receptor RXR-alpha (Homo sapiens) (UniProt P19793)
Assay: qHTS assay to identify small molecule agonists of the RXR signaling pathway (AID 1159527); also: nearly all actives have a fitted effect of over 35% in size
Settings: HEK293T RXRa-UAS-bla, beta-lactamase ratio, 16 h; series mostly up to 76.8 µM
In short: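 Compounds in DMSO were added to RXR-alpha-UAS-bla HEK 293T cells kept in 2% charcoal-stripped serum, and incubated 16 hr at 37 C with 5% CO2. Reporter signal came from a 2 hr B/G FRET substrate step.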
Potency is read from the fitted curve at half-maximal effect.

Retinoic acid receptor RXR-alpha (Homo sapiens), sequence (P19793 whole entry, looked up): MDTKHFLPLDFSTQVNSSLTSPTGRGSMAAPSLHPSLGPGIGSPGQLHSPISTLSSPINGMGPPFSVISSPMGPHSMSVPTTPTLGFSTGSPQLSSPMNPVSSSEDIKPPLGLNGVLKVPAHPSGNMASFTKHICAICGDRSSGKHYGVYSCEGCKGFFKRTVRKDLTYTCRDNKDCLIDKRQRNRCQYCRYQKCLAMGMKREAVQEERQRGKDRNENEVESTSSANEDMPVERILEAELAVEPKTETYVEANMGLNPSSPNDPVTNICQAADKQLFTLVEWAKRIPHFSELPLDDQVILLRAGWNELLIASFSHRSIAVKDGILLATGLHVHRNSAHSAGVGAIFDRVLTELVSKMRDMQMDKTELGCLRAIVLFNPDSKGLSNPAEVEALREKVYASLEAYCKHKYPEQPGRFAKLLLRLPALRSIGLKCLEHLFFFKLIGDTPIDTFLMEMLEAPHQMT

Compound | Potency | activation
CC(C)(O)c1ccccc1CC[C@@H](SCC1(CC(=O)O)CC1)c1cccc(/C=C/c2ccc3ccc(Cl)cc3n2)c1 | inactive | –
CCC(=O)OC/C=C/c1ccccc1 | inactive | –
O=C(CS)OCCOC(=O)CS | inactive | –
CN1CCN(c2c(F)cc3c(=O)c(C(=O)O)cn4c3c2OCN4C)CC1 | – | 9.65% [at 15.8 µM]
Cc1cc(O)c(C(C)C)cc1Cl | inactive | –
O=C(C(=O)c1ccccc1)c1ccccc1 | inactive | –
O=C(CCC1CCN(Cc2ccccc2)CC1)c1ccc2c(c1)NCCCC2 | inactive | –
CCOC(=O)N1CCC(n2c(=O)[nH]c3cc(Cl)ccc32)CC1 | inactive | –
O=C(CCCCCCC(=O)Nc1ccccc1)NO | inactive | –
CC(C)CCCC(=O)O | inactive | –
CCC(C(=O)OCCOCCN(CC)CC)c1ccccc1 (centres undefined) | inactive | –
CCCCC(=O)O[C@]1(C(=O)CO)CC[C@H]2[C@@H]3CCC4=CC(=O)CC[C@]4(C)[C@H]3[C@@H](O)C[C@@]21C | inactive | –
COc1cc2[nH]c(=O)[nH]c(=O)c2cc1OC | inactive | –
CC[C@@H]([C@H](C)O)n1ncn(-c2ccc(N3CCN(c4ccc(OC[C@@H]5CO[C@@](Cn6cncn6)(c6ccc(F)cc6F)C5)cc4)CC3)cc2)c1=O | inactive | –
CCC(C)(O)CCC=C(C)C (centres undefined) | inactive | –
Cc1nc2ccccn2c(=O)c1CCN1CCC(C(=O)c2ccc(F)cc2)CC1 | inactive | –
O=C1OCCN1/N=C/c1ccc([N+](=O)[O-])o1 | inactive | –

Compound | Potency | activation
CC(C)C(OC(=O)c1ccccc1)C(C)(C)COC(=O)c1ccccc1 (centres undefined) | inactive | –
CC(C)C(=O)O | inactive | –
CC(C)CCCCCCOC(=O)CCCCC(=O)OCCCCCCC(C)C | inactive | –
C[C@@H]1C[C@H]2[C@@H]3CCC4=CC(=O)C=C[C@]4(C)[C@@]3(F)[C@@H](O)C[C@]2(C)[C@H]1C(=O)CO | inactive | –
CC1(C)C2=CCCC(C)(C)[C@]23CC[C@H]1C3 | inactive | –
CNC(=S)NC | 38.9 µM (active) | –
CCCCC/C(=C\c1ccccc1)CO | inactive | –
Cc1cc(C(=C2C=CC(=Nc3ccc(S(=O)(=O)O)cc3S(=O)(=O)O)C=C2)c2ccc(Nc3ccc(S(=O)(=O)O)cc3)cc2)ccc1N | inactive | –
CC(N)CN (centres undefined) | inactive | –
COc1cc2c(N3CCN(C(=O)Nc4ccc(OC(C)C)cc4)CC3)ncnc2cc1OCCCN1CCCCC1 | inactive | –
Nc1nc(Cl)nc2c1ncn2[C@@H]1O[C@H](CO)[C@@H](O)[C@@H]1F | inactive | –
COC(=O)[C@@H]1CC2=CC(=O)CC[C@]2(C)[C@@]23O[C@@H]2C[C@@]2(C)[C@@H](CC[C@@]24CCC(=O)O4)[C@H]13 | inactive | –
CCCCN(CCCC)CCCOC(=O)c1ccc(N)cc1 | inactive | –
C=CC(C)(O)CCCC(C)CCCC(C)CCCC(C)C (centres undefined) | 6.13 µM (active) | –
CCN(Cc1cccc(S(=O)(=O)O)c1)c1ccc(C(=C2C=CC(=[N+](CC)Cc3cccc(S(=O)(=O)[O-])c3)C=C2)c2ccccc2)cc1 | inactive | –
COCc1c(C(C)C)nc(C(C)C)c(/C=C/[C@@H](O)C[C@@H](O)CC(=O)O)c1-c1ccc(F)cc1 | inactive | –
CCCCCCOC(=O)CCCCCCCC(=O)OCCCCCC | inactive | –

Test system: not listed separately
Assay: qHTS assay to identify small molecule agonists of the RXR signaling pathway - cell viability counter screen (AID 1159529; active = well fitted cell-killing curve with a large enough effect in the repeat runs; also: nearly all actives have a fitted effect of over 50% in size;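 as to activity change, negative = cytotoxicity: HEK 293T cells carrying an RXR-alpha UAS beta-lactamase reporter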)
Settings: RXR-alpha-bla HEK293T viability, CellTiter-Glo, 16 h; series mostly up to 76.8 µM
In short: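 Counter screen: CellTiter-Glo luminescence. Cells: RXR-alpha-UAS-bla HEK 293T. Medium: 2% charcoal-stripped FBS. Treatment: 16 h, 37 C. Reagent incubation: 30 min, RT.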

Compound | Potency | activity change, negative = cytotoxicity
CC(C)(O)c1ccccc1CC[C@@H](SCC1(CC(=O)O)CC1)c1cccc(/C=C/c2ccc3ccc(Cl)cc3n2)c1 | inactive | –
CCC(=O)OC/C=C/c1ccccc1 | inactive | –
CN1CCN(c2c(F)cc3c(=O)c(C(=O)O)cn4c3c2OCN4C)CC1 | – | 2.53% [at 15.8 µM]
O=C(C(=O)c1ccccc1)c1ccccc1 | inactive | –
O=C(CCC1CCN(Cc2ccccc2)CC1)c1ccc2c(c1)NCCCC2 | inactive | –
CCOC(=O)c1ccccc1OC | inactive | –
CC(C)CCCC(=O)O | inactive | –
O=C(O)c1ccccc1NCCc1ccccc1 | inactive | –
CCOC(=N)CC(=O)OCC | inactive | –
COc1cc2[nH]c(=O)[nH]c(=O)c2cc1OC | inactive | –
CC[C@@H]([C@H](C)O)n1ncn(-c2ccc(N3CCN(c4ccc(OC[C@@H]5CO[C@@](Cn6cncn6)(c6ccc(F)cc6F)C5)cc4)CC3)cc2)c1=O | 4.77 µM (active) | –
CCC(C)(C)C1CCC(O)CC1 (centres undefined) | inactive | –
CCC(C)(O)CCC=C(C)C (centres undefined) | inactive | –
Cc1nc2ccccn2c(=O)c1CCN1CCC(C(=O)c2ccc(F)cc2)CC1 | inactive | –
O=C(O)c1cccc(O)c1 | inactive | –
O=C1OCCN1/N=C/c1ccc([N+](=O)[O-])o1 | inactive | –
CC(C)C(=O)O | inactive | –
CC(C)CCCCCCOC(=O)CCCCC(=O)OCCCCCCC(C)C | inactive | –
Cc1cc(C(=C2C=CC(=Nc3ccc(S(=O)(=O)O)cc3S(=O)(=O)O)C=C2)c2ccc(Nc3ccc(S(=O)(=O)O)cc3)cc2)ccc1N | inactive | –
CC(N)CN (centres undefined) | inactive | –
Nc1nc(Cl)nc2c1ncn2[C@@H]1O[C@H](CO)[C@@H](O)[C@@H]1F | inactive | –
C=CC(C)(O)CCCC(C)CCCC(C)CCCC(C)C (centres undefined) | inactive | –
CCN(Cc1cccc(S(=O)(=O)O)c1)c1ccc(C(=C2C=CC(=[N+](CC)Cc3cccc(S(=O)(=O)[O-])c3)C=C2)c2ccccc2)cc1 | inactive | –
CCCCCCOC(=O)CCCCCCCC(=O)OCCCCCC | inactive | –
NC(=O)Nc1ccc(Cl)c(Cl)c1 | inactive | –
